A selection: hits, their analogues and other compounds. The true share with any hit is near 21%.
DT40 TDP1 no CPT – qHTS for Inhibitors of human tyrosyl-DNA phosphodiesterase 1 (TDP1): qHTS in cells in absence of CPT; DT40 Tdp1-/- hTDP1 cells, no CPT, ATP luminescence, 48 h; hit rate 15% among 420,000; Potency, µM (doses to about 46.2 µM), for inactives: top-dose activity change, negative = growth inhibition, actives largely listed as inhibitors; AID 686978, 2013; note: potency is the fitted concentration of half-maximal effect; % is set by controls: 0 for no effect and ±100 for the full control effect; nearly all actives have a fitted effect of over 55% in size
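No-CPT arm: Tdp1-/-;hTDP1 DT40 cells (400/well) plus compounds, incubated ≥48 hr at 37 °C. Readout CellTiter-Glo luminescence.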
D3 ag – activates the human D3 dopamine receptor. D3R DiscoveRx beta-arrestin cells, luminescence, 90 min. max activation, %. hit rate 0.58% among 410,000. AID 652048; in the data active = max activation above about 30%; note: 0% is about no effect
Target sequence (P35462 whole entry, looked up): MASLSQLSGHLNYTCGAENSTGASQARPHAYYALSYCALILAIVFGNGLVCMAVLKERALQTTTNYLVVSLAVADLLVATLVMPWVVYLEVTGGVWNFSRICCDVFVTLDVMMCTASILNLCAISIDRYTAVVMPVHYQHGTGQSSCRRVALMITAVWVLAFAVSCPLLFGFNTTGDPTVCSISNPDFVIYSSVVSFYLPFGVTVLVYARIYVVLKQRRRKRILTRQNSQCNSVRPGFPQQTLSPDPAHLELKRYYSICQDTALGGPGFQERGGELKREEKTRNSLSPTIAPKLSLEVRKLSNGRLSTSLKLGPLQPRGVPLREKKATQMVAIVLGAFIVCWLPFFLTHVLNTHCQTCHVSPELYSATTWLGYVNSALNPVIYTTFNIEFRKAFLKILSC
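Agonist mode: compounds and dopamine controls were applied to plated cells for 90 min at 37 degrees C after an overnight attachment at 1500 cells/well. Luminescent read-out followed 30 - 60 minutes at room temperature with DiscoveRx detection reagent.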
ClpP mod – qHTS Assay for Activators of ClpP. purified B. subtilis ClpP, FRET peptide cleavage, 20 min. hit rate 1.9% among 340,000. Potency, µM (titrated, usually from 57.5 µM), for the others: at the top dose activity change, negative = active; active = well fitted falling curve with a large enough effect; inconclusive = small, poorly fitted or top-dose-only effect; inactive = no such curve, though single readings can be large or run the other way; note: potency is the fitted concentration of half-maximal effect; the source files actives as falling curves though it sought activators and does not explain the sign; nearly all actives have a fitted effect of over 65% in size
Target sequence (P80244 whole entry, looked up): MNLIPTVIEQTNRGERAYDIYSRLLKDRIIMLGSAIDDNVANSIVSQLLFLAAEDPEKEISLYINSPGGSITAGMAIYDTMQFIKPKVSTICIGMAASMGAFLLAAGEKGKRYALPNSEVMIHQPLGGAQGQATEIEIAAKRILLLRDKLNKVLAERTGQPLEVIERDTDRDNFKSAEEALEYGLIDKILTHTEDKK
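ClpP 10 microg/mL final, pH 8 Tris/KCl buffer with BSA, glycerol, Tween-20; compound pinned in; FRET-FV substrate; RT 20 min; Ex320/Em430; ΔFRET vs ADEP 5.8 microM, DMSO, no enzyme.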
TDP1 cell CPT – growth inhibition of DT40 Tdp1-/-;hTDP1 cells with camptothecin (screen for TDP1 inhibitors); chicken DT40 Tdp1-/-;hTDP1 cells + 20 nM CPT, ATP luminescence, 48 h; Potency, µM (doses to about 46.2 µM), without a hit: at the top dose activity change, negative = growth inhibition, actives largely listed as inhibitors; hit rate 12% among 420,000; AID 686979; note: potency is the fitted concentration of half-maximal effect; % is set by controls: 0 for no effect and ±100 for the full control effect; nearly all actives have a fitted effect of over 55% in size
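Chicken DT40 Tdp1-/- cells stably complemented with human TDP1 were seeded at 400 cells/well in medium containing 20 nM camptothecin, exposed to pin-transferred compounds, and grown at 37 °C for at least 48 hr. Viability was read as ATP luminescence.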
IL1B secr inh – blocks inflammasome-driven IL-1 beta release. THP-1 LPS/ATP IL-1B secretion, AlphaLISA, 16 h; hits give low values. activity change, % at 57.5 µM. hit rate 4.7% among 360,000; in the data active = activity change below about -50%; inconclusive = mostly about -30% to -49%; note: % is set by controls: 0 for no effect and ±100 for the full control effect
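Secreted IL-1B measured by AlphaLISA bead assay after 16 h compound exposure of THP-1 cells; compounds (final up to 57.5 uM) added 1 h before LPS (250 ng/mL) and ATP (1.25 mM) stimulation; lower signal means less secretion.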
D3 antag – D3 dopamine receptor (human) antagonism. hit rate 2.5% among 360,000. D3R cells, DiscoveRx beta-arrestin luminescence, antagonist mode; hits give low values. P35462. max response, negative = inhibition, %; in the data active = max response below about -50%; inconclusive = no clear call, values can overlap the other calls; note: % is set by controls: 0 for no effect and ±100 for the full control effect
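Cells plated overnight at 1500 cells/well, then exposed to library compounds with dopamine controls for 90 minutes at 37 degrees C. DiscoveRx reagent added for 30–60 minutes at room temperature; luminescence read, quantitative HTS format.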
Active calls of the source: *. Unless noted, calls come from the whole dose curve; as a rule, active = well fitted inhibition curve with a large enough effect; inconclusive = small, poorly fitted or top-dose-only effect; inactive = flat fitted curve, though single readings scatter.

How did CCOC(=O)N1CCN(C(=O)c2cc3n(n2)C(C(F)(F)F)CC(c2ccc4c(c2)OCO4)N3)CC1 (stereo not drawn) do in these assays?
DT40 TDP1 no CPT: 14.6µM*; D3 ag: 22.5; ClpP mod: 1.1%; TDP1 cell CPT: inconclusive; IL1B secr inh: 0.0; D3 antag: 19.4

What do the screens show for `CC(=O)COc1ccc2c(-c3ccccc3)cc(=O)oc2c1C`?
DT40 TDP1 no CPT: inconclusive; D3 ag: 4.5; ClpP mod: -2.2%; TDP1 cell CPT: -0.1%; IL1B secr inh: -0.6; D3 antag: 8.4

How did FC(F)(F)c1nnc2ccc(Sc3ccccn3)nn12 do in these assays?
DT40 TDP1 no CPT: -1.2%; D3 ag: -3.3; ClpP mod: 0.3%; TDP1 cell CPT: -1.7%; IL1B secr inh: -9.9; D3 antag: inconclusive

Results for CCCc1cc(=O)[nH]c2nnc(SCC(=O)Nc3ccc(OC)cc3)n12 ?
DT40 TDP1 no CPT: -4.6%; D3 ag: 0.9; ClpP mod: -7.3%; TDP1 cell CPT: -0.9%

Results for Cc1ccc(NC(=S)NC2CC3CCCC(C2)N3Cc2cccs2)cc1 (stereo not drawn) ?
DT40 TDP1 no CPT: 17.8µM*; D3 ag: -30.1; ClpP mod: -9.0%; TDP1 cell CPT: inconclusive; IL1B secr inh: -74.1*; D3 antag: -70.6*

Results for Cc1cccc(NC(=O)COc2coc(CN3CCN(c4ccccc4)CC3)cc2=O)c1 ?
DT40 TDP1 no CPT: 18.4µM*; D3 ag: 1.8; ClpP mod: 0.8%; TDP1 cell CPT: 20.6µM*; IL1B secr inh: 11.7; D3 antag: 16.2

What do the screens show for `CC1(C)Cc2c(sc3c2C2=NCCN2C=N3)CS1`?
DT40 TDP1 no CPT: 16.4µM*; D3 ag: -9.0; ClpP mod: -3.2%; TDP1 cell CPT: -25.6%; IL1B secr inh: 1.4; D3 antag: 0.0

How did COc1ccc2ccccc2c1/C=N\NC(=O)c1cccnc1 do in these assays?
DT40 TDP1 no CPT: -12.8%; D3 ag: -16.5; TDP1 cell CPT: 17.1%; IL1B secr inh: 13.1; D3 antag: 3.4

Results for O=C(Nc1nnc(C2CC2)s1)C1CCCCC1 ?
DT40 TDP1 no CPT: -3.2%; D3 ag: -4.1; ClpP mod: 1.2%; TDP1 cell CPT: -1.3%; IL1B secr inh: 15.0; D3 antag: -1.2

What do the screens show for `CCC(C)c1ccc(OCCN2CCCC2)cc1` (stereo not drawn)?
DT40 TDP1 no CPT: -23.0%; D3 ag: 1.0; ClpP mod: -0.1%; TDP1 cell CPT: -16.8%; IL1B secr inh: -4.7; D3 antag: -77.7*

What do the screens show for `CN1CCN(C=Nc2nc3ccccc3nc2N2CCCC2)CC1`?
DT40 TDP1 no CPT: -21.5%; D3 ag: 3.2; ClpP mod: 0.8%; TDP1 cell CPT: -12.5%; IL1B secr inh: -18.0; D3 antag: 2.1

What do the screens show for `CCOc1cc(NC(=O)Nc2ccc(F)cc2)c(OCC)cc1NC(=O)CC`?
DT40 TDP1 no CPT: 5.3%; D3 ag: 0.3; ClpP mod: 0.8%; TDP1 cell CPT: -2.1%; IL1B secr inh: -0.4; D3 antag: 2.6

Results for CN1CCC(N(Cc2cccs2)c2ccccc2)CC1 ?
DT40 TDP1 no CPT: inconclusive; D3 ag: -17.6; TDP1 cell CPT: inconclusive

What do the screens show for `Cc1cc2n(n1)C(c1ccccc1)Nc1ccccc1-2` (stereo not drawn)?
DT40 TDP1 no CPT: inconclusive; D3 ag: 0.9; ClpP mod: 25.1µM*; TDP1 cell CPT: inconclusive; IL1B secr inh: 28.2; D3 antag: 3.1

Results for CCc1nc2ccccc2c(C(=O)OCCN2C(=O)c3ccccc3C2=O)c1C ?
DT40 TDP1 no CPT: inconclusive; D3 ag: 8.0; ClpP mod: -2.6%; TDP1 cell CPT: inconclusive; IL1B secr inh: 18.5; D3 antag: 18.9

How did O=C(NCCc1c[nH]c2ccccc12)C(=O)c1c[nH]c2ccccc12 do in these assays?
DT40 TDP1 no CPT: 14.6µM*; D3 ag: -8.1; ClpP mod: 0.9%; TDP1 cell CPT: inconclusive; IL1B secr inh: -17.8; D3 antag: 11.3

Results for CCn1cc(C(=O)OCC(=O)Nc2cccc(Cl)c2C)c(=O)c2ccc(C)nc21 ?
DT40 TDP1 no CPT: -10.7%; D3 ag: -5.7; ClpP mod: -0.2%; TDP1 cell CPT: -4.6%

How did Cc1c(Br)cnn1C(C)C(=O)N1CCN(c2ccccc2F)CC1 (stereo not drawn) do in these assays?
DT40 TDP1 no CPT: inconclusive; D3 ag: -9.3; ClpP mod: 2.2%; TDP1 cell CPT: inconclusive; IL1B secr inh: 11.6; D3 antag: 20.4

What do the screens show for `C=CC(C1=CC(=O)C(OC)=C(OC)C1=O)c1ccccc1` (stereo not drawn)?
DT40 TDP1 no CPT: 0.731µM*; TDP1 cell CPT: 0.82µM*

Results for COc1ccc2nc(N3CCN(C(=O)c4ccco4)CC3)sc2c1 ?
DT40 TDP1 no CPT: inconclusive; D3 ag: 6.2; ClpP mod: 1.0%; TDP1 cell CPT: inconclusive

Results for COc1cc(N)c(Cl)cc1C(=O)NC1CCN(Cc2ccccc2)CC1 ?
DT40 TDP1 no CPT: -15.9%; D3 ag: -96.3; ClpP mod: -0.5%; TDP1 cell CPT: -18.8%; IL1B secr inh: -21.7; D3 antag: -108.3*

What do the screens show for `CC(C)(C)OC(=O)[C@H](Cc1ccccc1)NC(=O)c1nc[nH]c1C(=O)N1CCc2ccccc2C1`?
DT40 TDP1 no CPT: inconclusive; D3 ag: 7.4; ClpP mod: -2.3%; TDP1 cell CPT: inconclusive; IL1B secr inh: 8.3; D3 antag: -28.3

How did O=C(CSc1nnc(-c2cnccn2)n1Cc1ccco1)c1ccccc1 do in these assays?
DT40 TDP1 no CPT: -6.2%; D3 ag: 0.6; ClpP mod: -7.0%; TDP1 cell CPT: -14.1%; IL1B secr inh: -7.7; D3 antag: 22.5

Source: PubChem (National Center for Advancing Translational Sciences (NCATS))
